# Beta cell apopt = inhibitors of cytokine-induced beta cell apoptosis, primary screen, luminescence; INS-1E cytokine-induced death, ATP luminescence, 48 h; percent of positive-control rescue, neutral wells zero; hit rate 0.8% among 300,000; protection from apoptosis, % (concentration not given with the values);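 active = Every replicate reaches about 75%, or at least half do and their mean reaches it too, limit read from the data; inconclusive = At least half of replicates reach the limit but their mean does not; inactive = Under half of replicates reach the limit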;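 also: higher means more ATP so stronger rescue from cytokine killing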
# CSC inhib = cancer stem cell viability inhibitors, primary screen, luminescence; cancer stem cell-like cells viability; inhibition, % at 7.5 µM; hit rate 1.1% among 300,000; AID 2717, 2010; in the data active = inhibition above about 75%; inconclusive = no clear call, values can overlap the other calls; tested in HMLE shEcad cells
# MPTP block = mitochondrial permeability transition pore inhibitors, primary screen, biochemical, isolated mouse mitochondria, absorbance | hit rate 1.4% among 360,000 | inhibition, % at 10 µM | AID 602449, 2012 | Ca2+ swelling absorbance, 30 min;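 active = inhibition of 50% or more, scaled per plate between neutral and stimulator controls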
# Calb FLC = C. albicans growth inhibition with fluconazole, primary screen, CaCi-2 strain, Alamar Blue fluorescence | C. albicans CaCi-2 (fluconazole-resistant clinical isolate) + fluconazole, 48 h | growth inhibition, % (no concentration beside the values) | hit rate 0.57% among 300,000;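 active = growth inhibition above about 58% in most replicates, limit read from the data, passing the limit was not always enough; inconclusive = exactly half the replicates above a set limit; inactive = most replicates below a set limit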;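 also: all wells also contain fluconazole at 8 µg/ml as a sub-toxic cotreatment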
# Mdm2-MdmX inh = inhibitors of human Mdm2-MdmX association, primary screen, cell-based, luminescence, split luciferase, SaOS-2, uHTS; Protein Mdm4 (Homo sapiens) + E3 ubiquitin-protein ligase Mdm2 (Homo sapiens), …; SaOS-2 split-luciferase Mdm2/MdmX complementation; inhibition, % at 8 µM; hit rate 3% among 330,000;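 active = inhibition of at least 50% at 8 µM in the primary screen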
# Target sequence (O15151 whole entry, looked up): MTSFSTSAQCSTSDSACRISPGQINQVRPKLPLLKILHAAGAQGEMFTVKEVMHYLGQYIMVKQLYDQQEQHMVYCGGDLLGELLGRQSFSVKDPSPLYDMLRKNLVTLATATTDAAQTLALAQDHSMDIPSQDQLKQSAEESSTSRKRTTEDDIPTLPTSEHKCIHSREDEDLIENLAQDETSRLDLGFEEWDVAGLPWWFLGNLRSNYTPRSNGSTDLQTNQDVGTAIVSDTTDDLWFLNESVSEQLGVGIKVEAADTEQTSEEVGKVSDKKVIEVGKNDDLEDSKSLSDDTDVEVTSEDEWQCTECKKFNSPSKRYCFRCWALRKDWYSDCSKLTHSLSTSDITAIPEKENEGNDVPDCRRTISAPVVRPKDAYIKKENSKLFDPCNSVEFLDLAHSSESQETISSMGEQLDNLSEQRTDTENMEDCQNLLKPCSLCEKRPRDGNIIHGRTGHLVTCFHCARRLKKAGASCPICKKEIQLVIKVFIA
# Target sequence (Q00987 whole entry, looked up): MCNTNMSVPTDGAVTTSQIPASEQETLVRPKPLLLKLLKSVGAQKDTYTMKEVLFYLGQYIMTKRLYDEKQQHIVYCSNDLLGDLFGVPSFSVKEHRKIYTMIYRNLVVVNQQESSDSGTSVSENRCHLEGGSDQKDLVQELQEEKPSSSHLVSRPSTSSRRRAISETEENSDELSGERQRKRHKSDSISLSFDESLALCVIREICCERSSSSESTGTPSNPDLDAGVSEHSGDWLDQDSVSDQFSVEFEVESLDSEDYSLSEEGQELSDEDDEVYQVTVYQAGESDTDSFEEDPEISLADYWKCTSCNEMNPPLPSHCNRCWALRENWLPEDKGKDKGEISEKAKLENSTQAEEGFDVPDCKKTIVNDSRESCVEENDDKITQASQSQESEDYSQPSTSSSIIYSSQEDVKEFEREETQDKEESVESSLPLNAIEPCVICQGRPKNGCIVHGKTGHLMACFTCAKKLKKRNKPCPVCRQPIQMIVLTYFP
# Mdm2 MdmX conf = Mdm2-MdmX complex disruptors, retested hits, confirmation, luminescence, single concentration. shares compounds with Mdm2-MdmX inh. AID 489028, 2010. hit rate 55% among 10,000. Mdm2-MdmX binding, luminescent assay. inhibition, % at 8 µM; in the data active = inhibition above about 40%
# Full FLuc ctr = full-length luciferase signal inhibition, confirmation, counter-screen for Mdm2/MdmX interaction inhibitor project, cell-based, single concentration, SaOS-2; shares compounds with Mdm2-MdmX inh; SaOS-2 full-length luciferase counterscreen, luminescence; AID 504607, 2011; hit rate 77% among 6,200; inhibition, % at 8 µM;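 active = mean inhibition at 8 µM reaching about 37%, which flags the compound as non-specific, limit read from the data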;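 also: p53-null SaOS-2 cells with luciferase driven by a doxycycline-inducible promoter; compound on cells about two nights before reading with doxycycline added after day one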
# Numbers stand for hits; – = inactive; ? = inconclusive; · = no result given. Only some compounds are listed: those with a hit (about 4.8% of all), similar ones and a draw of the others.
SMILES,Beta cell apopt,CSC inhib,MPTP block,Calb FLC,Mdm2-MdmX inh,Mdm2 MdmX conf,Full FLuc ctr
COc1ccc(C(=O)NCCc2nnc3ccc(SCC(=O)Nc4ccccc4)nn23)cc1,–,–,–,–,–,·,·
CCc1ccc2oc(-c3ccc(OC)cc3)cc(=Nc3cccc(C(=O)O)c3)c2c1,–,–,–,–,–,·,·
O=C(N/N=C\c1c(O)ccc2ccccc12)c1ccc(Cn2cccn2)o1,79,–,–,–,75,74,–
Cc1c(C#N)c(NC(=O)CCl)n(Cc2ccc(F)cc2)c1C,–,–,–,–,89,51,43
COc1cc2c(c(OC)c1OC)-c1ccc(NC(=O)c3ccccc3)c(=O)cc1[C@@H](NC(C)=O)CC2,–,–,–,–,57,65,63
Cc1ccc(-n2cc(CN3CCC(CO)(Cc4cccc(C(F)(F)F)c4)CC3)cn2)cc1,–,–,–,–,84,48,69
COCCNC(=S)NC12CC3CC(CC(C3)C1)C2,–,–,–,–,–,·,·
COC(=O)[C@@H]1CC[C@H](C)[C@@H](c2ccc(C)cc2)N1C(=O)c1ccc(/C=N/O[C@@H](C)c2cn([C@H](CO)Cc3ccccc3)nn2)cc1,–,–,·,–,87.7,65.7,50.7
CCOc1ccc(OCC(=O)Nc2ccccc2N2CCCC2)cc1,–,–,–,–,51,72,60
COc1ccc(-c2nc(-c3ccccc3)nc(N3CCN(C)CC3)c2C#N)cc1,·,–,–,–,–,·,·
O=C(C1CCN(Cc2ccc(Cl)cc2)CC1)N1CCN(C(c2ccccc2)c2ccccc2)CC1,–,–,–,–,56,–,·
O=C(OCC(=O)c1ccc(Cl)s1)c1cnccn1,–,–,–,–,–,·,·
CCCCn1c(=O)[nH]c(=O)c2c1nc(-c1ccc(-c3ccccc3Br)o1)n2CCOC,–,–,–,–,53,–,·
CCN(CC)CCN1CCN(c2cnc(C)cn2)CC1,·,·,–,·,·,·,·
CCCn1c(CC)nc([N+](=O)[O-])c1Sc1ccc(C)cc1,–,–,–,–,63.7,–,·
Cc1cccc(-c2nnn3c2nc(NCCc2ccc(S(N)(=O)=O)cc2)c2ccccc23)c1,–,–,–,–,67,50,74
COc1ccc(Cc2nc3c4c(ncn3n2)Oc2ccc3ccccc3c2C4c2ccc(OC)c(OC)c2)cc1 (configuration not stated),–,–,–,–,–,·,·
COC(=O)c1ccc(CNC(=O)Cn2cnc3c(NCc4ccccc4)ncnc32)cc1,·,·,–,·,–,·,·
CCOc1cc(OCC)cc(C(=O)N2CCC[C@H]2C(=O)N2CCC[C@H]2C(=O)NCc2cccc(OC)c2)c1,·,·,–,·,·,·,·
COC(=O)c1[nH]c2c(c1C)C(=O)CC(c1cccc(OC)c1)C2 (configuration not stated),–,–,–,–,53.6,58.6,92.5
COc1ccc(SCC(O)Cn2c3ccccc3c3ccccc32)c(OC)c1 (configuration not stated),·,·,–,·,·,·,·
CC(=O)NC(C)(c1ccccc1)c1nc(/C=C/c2ccccc2)cs1 (configuration not stated),·,·,–,·,·,·,·
CCCN(CCC)Cc1cc(=O)oc2cc(C)cc(C)c12,·,·,–,·,·,·,·
O=[N+]([O-])c1cccc(/C=N/Nc2cc(N3CCOCC3)ncn2)c1,–,–,–,–,59,–,·
COc1ccc(C2Oc3ccccc3C3=C2C(c2cccs2)n2ncnc2N3)cc1 (configuration not stated),–,–,–,–,72,70,–
SMILES,Beta cell apopt,CSC inhib,MPTP block,Calb FLC,Mdm2-MdmX inh,Mdm2 MdmX conf,Full FLuc ctr
Cc1cc2oc(=O)cc(C)c2cc1NC(=O)CCC(=O)O,–,–,–,–,–,·,·
CCC(=O)Nc1cccc(C(=O)/C=C/c2cc(Br)ccc2OC)c1,–,–,–,–,97,80,59
O=C(Cc1coc2cc(O)ccc12)N1CCN(S(=O)(=O)c2ccc(Br)cc2)CC1,·,·,–,·,·,·,·
CCOc1cc(C(=O)N(CC)CC(=O)Nc2c(F)cccc2F)ccc1OCC(=O)N1CCCCC1,–,–,–,–,–,·,·
Cc1cc(NC(=O)CCN2C(=O)C3C4CCC(C4)C3C2=O)c(C)cc1Br (configuration not stated),–,–,–,–,–,·,·
CCOC(=O)c1cnc(-n2nc(C)cc2C)nc1NNc1nc(-c2ccccc2)cc(-c2ccccc2)n1,118.0,128.2,–,–,62.6,71.7,–
Nc1cccc2c1C(=O)N(C(=O)/C=C/c1cccc(F)c1)C2=O,–,–,–,–,56,50,65
COCc1cc(=O)n2[nH]cc(-c3ccccc3)c2n1,–,–,–,–,–,·,·
CC(=O)Nc1cccc(C(=O)/C=C/c2ccc[nH]2)c1,–,–,–,–,–,·,·
CCCCC1CCC(C(=O)N(CC(C)C)c2c(N)n(Cc3ccccc3)c(=O)[nH]c2=O)CC1 (configuration not stated),85,91,·,·,97,–,·
Cc1ccc2nc(-c3ccccc3)cc(C(=O)N(C)CC(=O)Nc3ccccc3Br)c2c1,–,·,–,–,52.7,–,·
Cc1ccccc1NCC(=O)N/N=C\c1ccc2c(c1)OCO2,–,–,–,–,–,·,·
O=C(NCC(F)(F)F)C1C(=O)Nc2ccccc2C(=O)N1Cc1ccccc1 (configuration not stated),·,·,–,·,·,·,·
CN1OC[C@@H]2CN(C(=O)C(C)(C)C)[C@H](c3ccc(-c4cccnc4)cc3)C[C@@H]21,·,·,–,·,·,·,·
C[C@]12c3[nH]c4cc(-c5ccco5)ccc4c3CCN1C(=O)[C@@H](CC(=O)NCc1cccc(C(F)(F)F)c1)C[C@@H]2C(=O)N1CCCCC1,·,·,–,·,85,–,·
CN(C)CCCN(C(=O)c1cc(-c2cccs2)nc2ccccc12)c1nc2c(F)cccc2s1,·,–,–,–,57,–,·
COc1ccc(S(=O)(=O)Nc2cccc(-c3ccc4nncn4n3)c2)cc1F,–,–,–,–,50.1,66.0,60.6
CC(=O)Oc1ccc(OC(C)=O)c2c1CC(C)=C(C)C2,–,–,–,–,–,·,·
Cc1ccc(N(CC(=O)Nc2cc(Cl)ccc2Oc2ccccc2)S(C)(=O)=O)cc1C,–,–,–,–,52.2,–,·
CC(=O)N1CCOc2ccc(S(=O)(=O)N3CCC(C(=O)NCc4ccccc4)CC3)cc21,–,–,–,–,–,·,·
COC(=O)[C@@]1(Cc2ccc(F)cc2)[C@H]2c3cc(C(=O)N4CCCC4)n(CCCNc4ncc(C(F)(F)F)cc4Cl)c3C[C@H]2CN1C(=O)c1ccccc1,–,–,–,–,62.0,–,·
NS(=O)(=O)c1ccc(CCNc2nc3c(-c4cccc(F)c4)nnn3c3ccccc23)cc1,–,–,–,–,67,–,·
O=C(Cc1csc(NC(=O)Nc2cccc(Cl)c2)n1)NCc1ccccn1,–,·,–,–,–,·,·
CN(CCCNC(=O)COc1cc(=O)n(C)c2ccccc12)Cc1ccccc1,–,–,–,–,–,·,·
COc1ccc(Br)cc1/C=N/NC(=O)c1cc(Br)ccc1O,–,·,·,–,–,·,·

# From PubChem BioAssay
